Calls of active or inactive are those of the source. The calls were made as follows: active = hit-call score of the fitted dose curve at least 0.9, where 1 is the maximum; inactive = score below 0.9.
Read-out: ABC Transporter (ABCB11), ABCB11 (gene 8647)
Test: LTEA_HepaRG_ABCB11: Life Technologies and Expression Analysis (LTEA) Assay for ABC Transporter (ABCB11) using HepaRG (AID 2283463)
Conditions: mRNA level, 48 h; actives raise or lower the signal
In short: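 ABCB11 transcript levels are read by Fluidigm TaqMan qRT-PCR after 48 h chemical treatment of human HepaRG cells. Concentrations span 100 uM downward in half-log steps with 0.5% DMSO; gain or loss is fitted against DMSO controls.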

Chain of Broad substrate specificity ATP-binding cassette transporter ABCG2 (Homo sapiens) (Q9UNQ0 whole entry, looked up): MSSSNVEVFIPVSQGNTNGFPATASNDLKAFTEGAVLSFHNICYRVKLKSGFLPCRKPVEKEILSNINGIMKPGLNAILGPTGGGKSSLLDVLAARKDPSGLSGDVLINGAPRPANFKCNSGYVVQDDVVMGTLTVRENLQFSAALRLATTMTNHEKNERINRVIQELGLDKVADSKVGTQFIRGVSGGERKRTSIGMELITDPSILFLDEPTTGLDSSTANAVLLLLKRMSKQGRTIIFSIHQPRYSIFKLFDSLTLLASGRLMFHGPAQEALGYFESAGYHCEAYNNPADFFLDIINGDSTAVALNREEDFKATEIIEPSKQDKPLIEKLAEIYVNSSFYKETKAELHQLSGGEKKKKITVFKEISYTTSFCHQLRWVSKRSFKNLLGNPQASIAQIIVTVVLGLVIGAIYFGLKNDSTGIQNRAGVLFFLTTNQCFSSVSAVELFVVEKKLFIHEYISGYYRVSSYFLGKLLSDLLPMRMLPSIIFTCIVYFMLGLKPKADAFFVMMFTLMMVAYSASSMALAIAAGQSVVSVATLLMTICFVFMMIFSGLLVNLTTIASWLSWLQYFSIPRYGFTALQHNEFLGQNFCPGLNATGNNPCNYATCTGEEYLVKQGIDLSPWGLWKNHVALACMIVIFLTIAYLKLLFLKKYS

Compound | outcome | AC50
Cc1nc(C)nc(N2C[C@@H](C)N(c3ccnc([C@@H](C)O)n3)[C@@H](C)C2)n1 | inactive | 
O=C(O)Cc1ccccc1Nc1c(Cl)cccc1Cl | inactive | 
NCCO | inactive | 
COc1ccc(S(=O)(=O)N2C(=O)[C@@](c3ccccc3OC)(N3C[C@H](O)C[C@H]3C(=O)N(C)C)c3cc(Cl)ccc32)c(OC)c1 |  | 14.9 µM (active)
O=C(O)CCCCC(=O)O | inactive | 
Cc1ccc(C)c(O)c1C | inactive | 
Cc1ccc(C(C)C)c(O)c1 | inactive | 
Nc1nc(N)c2nc(CNc3ccc(C(=O)N[C@@H](CCC(=O)O)C(=O)O)cc3)cnc2n1 |  | 0.104 µM (active)
CN1CCCC1=O | inactive | 
Oc1ccc2ccccc2c1N=Nc1ccccc1 |  | 6.98 µM (active)
CN1CCN(Cc2cc(-c3ccc4[nH]c(=O)oc4c3)co2)[C@@H](c2ccc(F)cc2)C1 |  | 67.9 µM (active)
CCCCC(CC)COC(=O)CC(C(=O)OCC(CC)CCCC)S(=O)(=O)O (configuration not stated) | inactive | 
NS(=O)(=O)c1cc2c(cc1Cl)NCNS2(=O)=O | inactive | 
CC(=O)C(C)=CC1C(C)=CCCC1(C)C (configuration not stated) | inactive | 
CCNc1cccc(C)c1 | inactive | 
Cc1cccc([N+](=O)[O-])c1C | inactive | 
NCC1(Cc2noc(=O)[nH]2)CCCCC1 | inactive | 
Cc1oc(-c2ccccc2)nc1CCOc1cccc2c1ccn2CCC(=O)O |  | 93.7 µM (active)
COc1ccc(C)cc1N | inactive | 
CCOC(=O)CCC(=O)OCC | inactive | 
Cc1cc(NC(=O)C(=O)O)cc(C)c1Oc1ccc(O)c2c1CCC2 |  | 0.00778 µM (active)
O=c1[nH]cc(F)c(=O)[nH]1 |  | 64 µM (active)
CC(=O)OCCOCCOCCOC(C)=O | inactive | 
CCCCCCC(=O)OCC | inactive | 
CC(C)c1ccc(C(=O)N=C(N)N)cc1S(C)(=O)=O |  | 0.392 µM (active)
CC1(C)NC(=O)NC1=O | inactive | 
Nc1ccc(S(=O)(=O)c2ccc(N)cc2)cc1 | inactive | 
C[C@]12C=CC(=O)C=C1CC[C@@H]1[C@@H]2C(=O)C[C@@]2(C)[C@H]1CC[C@]2(O)C(=O)CO | inactive | 
CCCCCCCCCCO | inactive | 

Read-out: ABC Transporter (ABCC2), ABCC2 (gene 1244)
Test: LTEA_HepaRG_ABCC2: Life Technologies and Expression Analysis (LTEA) Assay for ABC Transporter (ABCC2) using HepaRG (AID 2283464)
Conditions: mRNA level, 48 h; actives raise or lower the signal
In short: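 Gene expression of ABCC2 was determined by qRT-PCR in HepaRG cells exposed 48 h to chemicals (highest 100 uM, half-log dilutions). Activity was fitted in both directions relative to 0.5% DMSO vehicle.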

Compound | outcome | AC50
Cc1nc(C)nc(N2C[C@@H](C)N(c3ccnc([C@@H](C)O)n3)[C@@H](C)C2)n1 | inactive | 
O=C(O)Cc1ccccc1Nc1c(Cl)cccc1Cl |  | 13 µM (active)
NCCO | inactive | 
COc1ccc(S(=O)(=O)N2C(=O)[C@@](c3ccccc3OC)(N3C[C@H](O)C[C@H]3C(=O)N(C)C)c3cc(Cl)ccc32)c(OC)c1 |  | 31.4 µM (active)
O=C(O)CCCCC(=O)O | inactive | 
Cc1ccc(C)c(O)c1C | inactive | 
Cc1ccc(C(C)C)c(O)c1 | inactive | 
Nc1nc(N)c2nc(CNc3ccc(C(=O)N[C@@H](CCC(=O)O)C(=O)O)cc3)cnc2n1 | inactive | 
CN1CCCC1=O | inactive | 
Oc1ccc2ccccc2c1N=Nc1ccccc1 | inactive | 
CN1CCN(Cc2cc(-c3ccc4[nH]c(=O)oc4c3)co2)[C@@H](c2ccc(F)cc2)C1 | inactive | 
CCCCC(CC)COC(=O)CC(C(=O)OCC(CC)CCCC)S(=O)(=O)O (configuration not stated) |  | 89.2 µM (active)
NS(=O)(=O)c1cc2c(cc1Cl)NCNS2(=O)=O | inactive | 
CC(=O)C(C)=CC1C(C)=CCCC1(C)C (configuration not stated) | inactive | 
CCNc1cccc(C)c1 | inactive | 
Cc1cccc([N+](=O)[O-])c1C | inactive | 
NCC1(Cc2noc(=O)[nH]2)CCCCC1 | inactive | 
Cc1oc(-c2ccccc2)nc1CCOc1cccc2c1ccn2CCC(=O)O | inactive | 
COc1ccc(C)cc1N | inactive | 
CCOC(=O)CCC(=O)OCC | inactive | 
Cc1cc(NC(=O)C(=O)O)cc(C)c1Oc1ccc(O)c2c1CCC2 | inactive | 
O=c1[nH]cc(F)c(=O)[nH]1 | inactive | 
CC(=O)OCCOCCOCCOC(C)=O | inactive | 
CCCCCCC(=O)OCC | inactive | 
CC(C)c1ccc(C(=O)N=C(N)N)cc1S(C)(=O)=O |  | 14 µM (active)
CC1(C)NC(=O)NC1=O | inactive | 
Nc1ccc(S(=O)(=O)c2ccc(N)cc2)cc1 | inactive | 
C[C@]12C=CC(=O)C=C1CC[C@@H]1[C@@H]2C(=O)C[C@@]2(C)[C@H]1CC[C@]2(O)C(=O)CO |  | 50 µM (active)
CCCCCCCCCCO | inactive | 

Read-out: Broad substrate specificity ATP-binding cassette transporter ABCG2 (Homo sapiens) (UniProt Q9UNQ0)
Test: LTEA_HepaRG_ABCG2: Life Technologies and Expression Analysis (LTEA) Assay for ABC Transporter (ABCG2) using HepaRG (AID 2283465)
Conditions: mRNA level, 48 h; actives raise or lower the signal
In short: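 Read-out is ABCG2 mRNA induction or loss quantified by qRT-PCR after 48 h chemical treatment of human HepaRG cells, normalized to three housekeeping genes. Concentrations reached 100 uM top in half-log steps; fitting was bidirectional against 0.5% DMSO.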

Compound | outcome | AC50
Cc1nc(C)nc(N2C[C@@H](C)N(c3ccnc([C@@H](C)O)n3)[C@@H](C)C2)n1 | inactive | 
O=C(O)Cc1ccccc1Nc1c(Cl)cccc1Cl | inactive | 
NCCO | inactive | 
COc1ccc(S(=O)(=O)N2C(=O)[C@@](c3ccccc3OC)(N3C[C@H](O)C[C@H]3C(=O)N(C)C)c3cc(Cl)ccc32)c(OC)c1 |  | 11.7 µM (active)
O=C(O)CCCCC(=O)O | inactive | 
Cc1ccc(C)c(O)c1C | inactive | 
Cc1ccc(C(C)C)c(O)c1 | inactive | 
CN1CCCC1=O | inactive | 
CN1CCN(Cc2cc(-c3ccc4[nH]c(=O)oc4c3)co2)[C@@H](c2ccc(F)cc2)C1 | inactive | 
CCCCC(CC)COC(=O)CC(C(=O)OCC(CC)CCCC)S(=O)(=O)O (configuration not stated) | inactive | 
CC(=O)C(C)=CC1C(C)=CCCC1(C)C (configuration not stated) | inactive | 
CCNc1cccc(C)c1 | inactive | 
Cc1cccc([N+](=O)[O-])c1C | inactive | 
Cc1oc(-c2ccccc2)nc1CCOc1cccc2c1ccn2CCC(=O)O |  | 40.2 µM (active)
CCOC(=O)CCC(=O)OCC | inactive | 
Cc1cc(NC(=O)C(=O)O)cc(C)c1Oc1ccc(O)c2c1CCC2 | inactive | 
CC(=O)OCCOCCOCCOC(C)=O | inactive | 
C[C@]12C=CC(=O)C=C1CC[C@@H]1[C@@H]2C(=O)C[C@@]2(C)[C@H]1CC[C@]2(O)C(=O)CO | inactive | 
CCCCCCCCCCO | inactive | 
